Test results published in PubChem BioAssay.

Assay: polyglutamine aggregate formation blockers (AID 1604)
Conditions: polyglutamine-induced protein aggregation inhibition assay; stronger effect = higher value; tested at 2.5 µM

SMILES | inhibition of aggregation
O=c1[nH]cc(F)c(=O)[nH]1 | 41.6%
CCc1nc(N)nc(N)c1-c1ccc(Cl)cc1 | 85.8%
CCc1cccc2c3c([nH]c12)C(CC)(CC(=O)O)OCC3 (stereo not drawn) | 57.6%
Nc1ncn([C@@H]2O[C@H](CO)[C@@H](O)[C@H]2O)c(=O)n1 | 38.1%
Cc1ccccc1C(OCCN(C)C)c1ccccc1 (stereo not drawn) | 70.1%
Cc1ccc(C)c(OCCCC(C)(C)C(=O)O)c1 | 39.4%
NC(=O)c1cnccn1 | 69.8%
COC1=CC(=O)C[C@@H](C)[C@]12Oc1c(Cl)c(OC)cc(OC)c1C2=O | 56.8%
CO[C@@]1(NC(=O)Cc2cccs2)C(=O)N2C(C(=O)O)=C(COC(N)=O)CS[C@@H]21 | 27.8%
OCCN1CCN(CCCN2c3ccccc3Sc3ccc(C(F)(F)F)cc32)CC1 | 51.3%
CN(C)CCOC(c1ccc(Cl)cc1)c1ccccn1 (stereo not drawn) | 44.8%
Cc1onc(-c2c(Cl)cccc2Cl)c1C(=O)N[C@@H]1C(=O)N2[C@@H]1SC(C)(C)[C@@H]2C(=O)O | 56.3%
NS(=O)(=O)c1cc(C2(O)NC(=O)c3ccccc32)ccc1Cl (stereo not drawn) | 77%
Cc1ccc(-c2cc(C(F)(F)F)nn2-c2ccc(S(N)(=O)=O)cc2)cc1 | 77%
O=S(=O)(O)CCS | 75%
COc1ccc(OC)c(C(O)CNC(=O)CN)c1 (stereo not drawn) | 41.7%
Cn1cnc([N+](=O)[O-])c1Sc1ncnc2nc[nH]c12 | 83.1%
c1ccc2[nH]c(-c3cscn3)nc2c1 | 30.1%
CCCNCC(O)COc1ccccc1C(=O)CCc1ccccc1 (stereo not drawn) | 21.6%
Cc1cn([C@H]2C[C@H](N=[N+]=[N-])[C@@H](CO)O2)c(=O)[nH]c1=O | 48.1%
COc1ccccc1OCC(O)COC(N)=O (stereo not drawn) | 88.8%
OC(CCN1CCCC1)(c1ccccc1)C1CCCCC1 (stereo not drawn) | 69.2%
O=C1C(CCS(=O)c2ccccc2)C(=O)N(c2ccccc2)N1c1ccccc1 (stereo not drawn) | 71.9%
COC(=O)Nc1nc2ccc(C(=O)c3ccccc3)cc2[nH]1 | 83.3%
NCc1ccc(S(N)(=O)=O)cc1 | 81.7%
Clc1ccc2c(c1)C(N1CCNCC1)=Nc1ccccc1O2 | -0.07%
CC(C)(C)NCC(O)COc1cccc2c1C[C@H](O)[C@H](O)C2 (stereo partly drawn) | 78.2%
NS(=O)(=O)c1cc2c(cc1Cl)NC=NS2(=O)=O | 80.6%
